Among all 320,000 compounds or so, about 190 (0.059%) were called active. The list comes from a sample in which actives are over-represented; it also holds similar structures and randomly drawn compounds. A number with no mark means an inactive call. Rule as the data show it: active = inhibition above about 10% (passing the limit was not always enough); inconclusive = no clear call, values can overlap the other calls.

Sequence of UDP-galactopyranose mutase (Mycobacterium tuberculosis (strain ATCC 25618 / H37Rv)) (P9WIQ1 whole entry, looked up): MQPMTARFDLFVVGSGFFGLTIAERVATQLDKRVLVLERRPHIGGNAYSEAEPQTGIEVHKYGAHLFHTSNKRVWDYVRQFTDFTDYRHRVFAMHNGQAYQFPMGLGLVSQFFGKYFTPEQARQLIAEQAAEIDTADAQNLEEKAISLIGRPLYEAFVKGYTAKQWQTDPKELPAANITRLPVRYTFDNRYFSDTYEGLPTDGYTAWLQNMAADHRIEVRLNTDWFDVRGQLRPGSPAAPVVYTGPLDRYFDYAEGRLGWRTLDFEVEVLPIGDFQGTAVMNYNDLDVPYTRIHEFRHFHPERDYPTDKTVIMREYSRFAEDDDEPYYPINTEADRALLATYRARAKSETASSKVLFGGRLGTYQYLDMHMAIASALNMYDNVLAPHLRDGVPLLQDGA

This test has as its target UDP-galactopyranose mutase (Mycobacterium tuberculosis (strain ATCC 25618 / H37Rv)) (UniProt P9WIQ1). Briefly: blockers of Mtb UDP-galactopyranose mutase – biochemical, fluorescence polarization, single point, primary screen (AID 504406). The settings on record: purified UGM, fluorescence polarization probe displacement; at 10 µM; stronger effect = higher value. A general note: In fluorescence polarisation assays a small probe gives low polarisation when free and higher when bound to something large.
For `Cc1ccc(S(=O)(=O)NC2CCCCCC2)cc1C(N)=O`, the inhibition (as a rule, the drop in the measured response relative to a control, in per cent) is 1.67%.
`Cc1cc(C)n(CCNC(=O)CC2C(=O)NCCN2Cc2ccc(C)o2)n1` (centres undefined): the inhibition is -1.39%.
As to `COc1ccc(C(O)(C2CCCCC2)C(CN2CCCC2)c2ccccc2)cc1` (centres undefined), the inhibition was 1.17%.
`CC(Sc1nc2cc(Cl)ccc2s1)C(=O)Nc1ccc2c(c1)OCO2` (centres undefined): the inhibition was 1.22%.
Turning to `COc1ccccc1/C=C/C(=O)OCC(=O)NC1CCCCCC1`, the inhibition was -0.893%.
For `COC(=O)/C=C(\Oc1ccccc1)C1(O)CCCCC1`, the inhibition is -0.0675%.
Take `COc1ccc(NC(=O)CN(Cc2ccccc2)S(C)(=O)=O)cc1OC`: the inhibition was -0.501%.
With `COc1cccc(NC(=O)Cn2c3ccccc3c3nc4n(c(=O)c32)CCS4)c1`, the inhibition is 0.23%.
On to `Oc1ccc(-c2onc3ccc(Cl)cc23)cc1`, for which the inhibition was -1.19%.
Regarding `O=C(NCc1nnc(SCC(=O)N2CCCc3ccccc32)o1)c1ccccc1F`, the inhibition is -0.239%.
For `CC(=O)c1nn(-c2cccc(Br)c2)cc1C(=O)c1cccc2ccccc12`, the inhibition is 2.24%.
Turning to `CSCCC(NS(=O)(=O)c1ccc2c(c1)oc(=O)n2C)C(=O)NCc1ccccc1` (centres undefined), the inhibition is 7.62%.
Take `O=C(O)CCS(=O)(=O)c1ccc(-c2ccccc2)cc1`: the inhibition was 0.58%.
On to `COc1cccc(-c2ccc3c(c2)S(=O)(=O)c2cccc(C(=O)O)c2C3=O)c1OC`, for which the inhibition is -0.479%.
Consider `O=C1CCc2cc(S(=O)(=O)Nc3ccc(C(F)(F)F)cc3)cc3c2N1CC3`, for which the inhibition was -0.849%.
For `COc1ccc2c(c1)c(=O)c(C(=O)c1ccc(Cl)cc1)cn2CC(=O)Nc1ccc(F)cc1` the value was -1.48%.
On to `C=CC[C@@H](CC(=O)NCCO)C(=O)N[C@H](C)COC(=O)[C@@H](CC=C)CC(=O)OC(C)(C)C`, for which the inhibition was -0.634%.
With `C#CCNC(=O)[C@H](Cc1ccc(C(=O)c2ccccc2)cc1)NC(=O)OC(C)(C)C`, the inhibition was -0.186%.
As to `COc1cc(CC(=O)N2CCC(n3nccc3NC(=O)C3CC3)CC2)cc(OC)c1OC`, the inhibition was 0.38%.
For `O=C(CN1C(=O)COc2ccc(Cl)cc21)N1CCOCC1`, the inhibition was -2.04%.
Take `Cc1c(Cl)cccc1NC(=O)CCC(=O)N/N=C/c1ccco1`: the inhibition was 2.71%.
As for `CCCCN(C(=O)CCNC(=O)NC12CC3CC(CC(C3)C1)C2)c1c(N)n(CCCC)c(=O)[nH]c1=O`, the inhibition was 3.96%.
In the case of `CCN(C(=O)COC(=O)CCC(=O)c1cccs1)C1CCCCC1`, the inhibition was 0.798%.
For `CCOC(CNC(=O)C1CCN(S(=O)(=O)c2ccc3nc4c(c(C(=O)O)c3c2)CC(C)CC4)CC1)OCC` (centres undefined), the inhibition is -0.608%.
For `CC(C)C[C@@H](COc1ccccc1)N1CCN(CC(C)C)CCC1=O` the value was 1.36%; for `O=C(Nc1ccc(F)c(Cl)c1)C1CCN(S(=O)(=O)c2cccnc2)CC1`, 0.143%; for `NS(=O)(=O)c1ccc(NC(=O)COC(=O)C2(c3ccc(F)cc3)CCCC2)cc1`, -2.39%.
For `FC(F)(F)c1cc(-c2ccco2)nc(NCc2ccc(Cl)cc2)n1` the value was -0.748%.
As for `CN1C(=O)c2cccc3c(N)ccc(c23)C1=O`, the inhibition is 24.4% (active).
For `Cc1ccc2c(CC(=O)NCc3cccs3)coc2c1` the value was -2.27%; for `CC(C)(C)C1CCC(C(=O)NCC(c2cccs2)N2CCOCC2)CC1` (centres undefined), 0.328%.
For `COc1cccc(CNS(=O)(=O)c2ccc3c(c2)N(C(C)=O)CCS3)c1` the value was 0.635%; for `COC(=O)c1ccc(NC(=O)CSc2nncn2-c2cccnc2)cc1`, -3.9%.
For `CCOC(=O)C1(Cc2cccc(OC)c2)CCCN(C(=O)CCSC)C1` (centres undefined) the value was 1.34%; for `CCn1c(SCC(=O)Nc2sc(C)c(C)c2C#N)nnc1C1CC1`, 2.46%.
On to `CCN(CC)S(=O)(=O)c1ccc(N2CCCC2)c(NS(=O)(=O)c2cccs2)c1`, for which the inhibition was -0.858%.
With `COc1c(C(=O)N2CCCC2)ccc2ccccc12`, the inhibition was -0.901%.
For `NC(=O)C1CC=CCC1C(=O)OCC(Cl)=C(Cl)Cl` (centres undefined) the value was -1.58%.
As for `Cc1ccc2c(c1)C1CN(C)CCC1N2S(=O)(=O)c1ccc(Oc2ccc([N+](=O)[O-])cc2)cc1` (centres undefined), the inhibition is 3.72%.
In the case of `CC(CCc1ccccc1)NCC(O)c1cccc([N+](=O)[O-])c1` (centres undefined), the inhibition is -0.221%.
For the compound `COc1cccc2cc(/C(C)=N/NC(=O)c3ccco3)oc12`, the inhibition is 1.34%.
For `COc1ccccc1NC(=O)N1CCCC1C(=O)NCc1cccs1` (centres undefined), the inhibition is 0.501%.
As to `CCCCn1c(-c2cccc(C)c2)nc2cc3[nH]c(=O)c(C(C)C)nc3cc21`, the inhibition is -1.53%.
For `Cc1[nH]c2ccccc2c1CCN(Cc1cccs1)C(=S)NC(C)(C)C` the value was 1.01%; for `COCCCNC(=O)c1ccc(CNS(=O)(=O)c2ccc(NC(C)=O)cc2)cc1`, 0.487%.
Regarding `CCOc1ccc(CCNC(=O)COC(=O)c2ccc(F)c(S(=O)(=O)N3CCOCC3)c2)cc1OCC`, the inhibition was 0.417%.
Regarding `COc1cccc(NC(=O)Nc2nnc(N3CCCCC3C)s2)c1` (centres undefined), the inhibition is -1.07%.
Turning to `CC(NC(=O)c1ccc(S(=O)(=O)Nc2ccccc2)cc1)c1ccc(S(N)(=O)=O)cc1` (centres undefined), the inhibition is -0.443%.
With `CC(CNC(=O)Cn1cnc2c(OCc3ccccc3)ncnc21)c1ccccc1` (centres undefined), the inhibition was -1.84%.
For `COCCCNC(NC(=O)c1ccc(C)cc1)C(Cl)(Cl)Cl` (centres undefined) the value was -0.407%.
For `C/C=C/c1ccc(OCC(O)CN2CCCCCCC2)c(OC)c1` (centres undefined), the inhibition was -2.18%.
`ONC(=Nc1ccccc1)c1ccccc1Cl`: the inhibition is 0.392%.
On to `CCCn1nnnc1NCc1ccc(CC)cc1`, for which the inhibition was -1.05%.
For the compound `COc1ccc(-c2onc3ccc(C(C)=O)cc23)cc1`, the inhibition is 12.7% (active).
Consider `CC(C)N(C(=O)Cn1cc(SCC(=O)N2CCCC2)c2ccccc21)C(C)C`, for which the inhibition is 0.81%.
For `O=C(NNC1=NCCC1)c1cccc(S(=O)(=O)N2CCCCC2)c1` the value was 2.86%; for `COc1ccc(N2CCN(C(=O)c3cccs3)CC2)cc1`, -0.405%.
For `CCOc1cc(C(=O)Nc2ccc(S(=O)(=O)Nc3cnc4ccccc4n3)cc2)cc(OCC)c1OCC` the value was -1.61%.
Consider `COc1ccc(CCN2C(=O)c3[nH]nc(-c4ccccc4O)c3C2c2ccc(C)cc2)cc1OC` (centres undefined), for which the inhibition is 2.57%.
